According to PubChem BioAssay (NCATS):
Inconclusive results are not listed. A number with no mark means an inactive call. The source made the active and inactive calls. Calls come from the whole dose curve; as a rule, active = well fitted inhibition curve with a large enough effect; inconclusive = small, poorly fitted or top-dose-only effect; inactive = flat fitted curve, though single readings scatter.

tested on: CP335; assay: qHTS profiling for inhibitors of Plasmodium falciparum proliferation (AID 504749); note: nearly all actives have a fitted effect of over 60% in size;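 for activity, negative = inhibition: 0% = DMSO vehicle and full inhibition = artemisinin control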; conditions: P. falciparum in erythrocytes, SYBR Green DNA, 72 h; series mostly up to 28.7 µM; activity, negative = inhibition: at the top concentration
Method in brief: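 Fluorescence of SYBR Green-bound parasite DNA, read at 485/535 nm, served as the growth measure. Infected erythrocytes were cultured with compound 72 h; artemisinin (0.29 uM) and DMSO wells defined the normalization range.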
Potency is the fitted concentration of half-maximal effect.

SMILES	activity, negative = inhibition	Potency
Cc1ccccc1	7.54%	–
CC1(C)S[C@@H]2[C@H](NC(=O)[C@@H](NC(=O)N3CCNC3=O)c3ccccc3)C(=O)N2[C@H]1C(=O)O	5.37% [at 12.8 µM]	–
CC1=C(/C=C/C(C)=C/C=C/C(C)=C/C=C/C=C(C)/C=C/C=C(C)/C=C/C2=C(C)CCCC2(C)C)C(C)(C)CCC1	10.8%	–
CCCC(=O)O[C@]1(C(=O)CCl)[C@H](C)C[C@@H]2[C@H]3CCC4=CC(=O)C=C[C@]4(C)[C@@]3(F)C(=O)C[C@@]21C	–	1510 nM (active)
CCC(=O)NCCC1CCc2ccc3c(c21)CCO3 (stereo not given)	5.98%	–
Cc1cc(C(=O)NNCc2ccccc2)no1	1.59% [at 12.8 µM]	–
Cc1ccccc1OCC(O)CNCCOc1ccc(C(N)=O)cc1 (stereo not given)	-9.08%	–
CCCCCCCCCCCCCC[n+]1ccc(C)cc1	–	4260 nM (active)
COC(F)(F)C(Cl)Cl	-2.41%	–
CCCCCCCCCCCC[n+]1ccc2ccccc2c1	–	953 nM (active)
O=C(O)CCC(=O)C(=O)O	-1.09%	–
O=C(O)CN(CCN(CC(=O)O)CC(=O)O)CC(=O)O	-1.25%	–
COc1ccc2c3c1O[C@H]1C[C@@H](O)C=C[C@@]31CCN(C)C2	-2.05%	–
C=CCSSSCC=C	8.99%	–
COC(C(=O)C(O)C(C)O)C1Cc2cc3cc(OC4CC(OC5CC(O)C(O)C(C)O5)C(O)C(C)O4)c(C)c(O)c3c(O)c2C(=O)C1OC1CC(OC2CC(OC3CC(C)(O)C(O)C(C)O3)C(O)C(C)O2)C(O)C(C)O1 (stereo not given)	–	379 nM (active)
CCNC(=O)[C@@H]1CCCN1C(=O)[C@H](CCCN=C(N)N)NC(=O)[C@H](CC(C)C)NC(=O)[C@@H](Cc1c[nH]c2ccccc12)NC(=O)[C@H](Cc1ccc(O)cc1)NC(=O)[C@H](CO)NC(=O)[C@H](Cc1c[nH]c2ccccc12)NC(=O)[C@H](Cc1cnc[nH]1)NC(=O)[C@@H]1CCC(=O)N1	–	4780 nM (active)
O=C(COc1ccc(Cl)cc1)OCCNC12CC3CC(CC(C3)C1)C2	-4.09%	–
CCCCCCCC/C=C\CCCCCCCC(=O)O	2.2%	–
CC(C)(C)C(=O)OCOC(=O)[C@@H]1N2C(=O)[C@@H](N=CN3CCCCCC3)[C@H]2SC1(C)C	4.29% [at 12.8 µM]	–
CCOC(C)=O	-0.866%	–
CCCCCCC(O)C/C=C/CCCCCCCC(=O)O (stereo not given)	3.48%	–
CN1C(=O)CN2CCc3ccccc3C2c2cc(Cl)ccc21 (stereo not given)	-0.945%	–
Cc1c(C)c2c(c(C)c1O)CC[C@@](C)(CCC[C@H](C)CCC[C@H](C)CCCC(C)C)O2	6.73%	–
CC(C(=O)O)c1ccc(N2Cc3ccccc3C2=O)cc1 (stereo not given)	4.18%	–
COC(=O)[C@H]1[C@H]2C[C@@H]3c4[nH]c5ccccc5c4CCN3C[C@H]2C[C@@H](OC(=O)c2cc(OC)c(OC)c(OC)c2)[C@@H]1OC	–	151 nM (active)
O=S(=O)(O)O	3.39%	–
CC(C)N=c1cc2n(-c3ccc(Cl)cc3)c3ccccc3nc-2cc1Nc1ccc(Cl)cc1	–	1810 nM (active)
O=S(=O)(O)c1ccc2c(N=Nc3ccc(S(=O)(=O)O)c4ccccc34)c(O)c(S(=O)(=O)O)cc2c1	2.33%	–
C[C@]12CCC(=O)C=C1CC[C@@H]1[C@@H]2[C@@H](O)C[C@@]2(C)[C@H]1CC[C@]2(O)C(=O)COP(=O)(O)O	2.86%	–
CCN(CC)Cc1cc(Nc2ccnc3cc(Cl)ccc23)ccc1O	–	40.5 nM (active)
